Compound activity deposited in PubChem by National Center for Advancing Translational Sciences (NCATS).
Six1-Eya2 inh: blocks human Six1 binding to Eya2; Q15475+O00167; AlphaScreen GST-Six1/His-Eya2 binding, biochemical; hits give low values; 360,000 tested, 0.56% active; AID 651725; activity change, % (test concentration not listed); in the data active = activity change below about -65%; inconclusive = mostly about -30% to -63%
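AlphaScreen luminescence read after one hour at 37 °C in darkness. Pin-transferred compounds met GST-Six1 and His-Eya2 protein (5X stock 250 nM/500 nM) plus glutathione donor and Ni-chelate acceptor beads (5X, 50 ug/mL).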
L3MBTL1 inh: inhibitors of human L3MBTL1; Q9Y468; AlphaScreen L3MBTL1–H3K9me1 peptide binding; Potency, µM (highest dose often 57.1 µM), actives largely listed as inhibitors; 230,000 tested, 0.66% active; AID 485360; also: nearly all actives have a fitted effect of over 60% in size
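First, the protein-peptide complex forms for 30 min at room temperature (L3MBTL1 50 nM, biotinylated H3K9me1 peptide 75 nM). Next, compounds are pin-transferred and incubated 30 min. Finally, AlphaScreen beads are added and read after 30 min.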
USP2a block: inhibitors of human ubiquitin-specific protease USP2a | USP2 core, Ub-CHOP2 coupled fluorogenic reporter, 485/531 | Potency, µM (highest dose often 38.3 µM), actives largely listed as inhibitors | 330,000 tested, 0.01% active | AID 463254
Target sequence (O75604 whole entry, looked up): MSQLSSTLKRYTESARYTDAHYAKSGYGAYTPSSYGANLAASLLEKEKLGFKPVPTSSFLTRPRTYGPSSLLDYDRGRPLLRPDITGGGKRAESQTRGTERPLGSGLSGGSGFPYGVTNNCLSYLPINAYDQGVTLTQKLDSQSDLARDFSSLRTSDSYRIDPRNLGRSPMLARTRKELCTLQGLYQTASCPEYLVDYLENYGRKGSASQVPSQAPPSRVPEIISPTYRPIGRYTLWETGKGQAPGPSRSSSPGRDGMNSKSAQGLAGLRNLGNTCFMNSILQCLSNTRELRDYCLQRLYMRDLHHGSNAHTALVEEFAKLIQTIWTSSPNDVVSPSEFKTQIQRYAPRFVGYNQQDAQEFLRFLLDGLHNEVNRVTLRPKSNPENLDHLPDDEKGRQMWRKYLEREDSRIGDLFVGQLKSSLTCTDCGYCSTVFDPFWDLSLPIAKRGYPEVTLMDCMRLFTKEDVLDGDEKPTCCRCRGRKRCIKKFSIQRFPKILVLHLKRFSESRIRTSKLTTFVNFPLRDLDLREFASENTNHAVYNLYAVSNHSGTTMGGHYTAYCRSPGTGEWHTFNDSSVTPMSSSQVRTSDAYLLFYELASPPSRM
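Deubiquitinase activity read as fluorescence (485/531 nm) after Ub-CHOP2 cleavage activates the enterokinase reporter on its substrate; USP2 core 10nM, Ub-CHOP2 and substrate 25nM each, 30min compound preincubation then 60min RT; data normalized to NEM, curves fitted.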
Eya2 phos inh: blocks the phosphatase activity of human Eya2 | O00167 | AID 488837 | recombinant Eya2, OMFP fluorescence dephosphorylation (OMFP is methylfluorescein phosphate) | 330,000 tested, 0.006% active | Potency, µM (titrated, usually from 76.9 µM), usual class: inhibitors
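Eya2 protein (added as 0.2 uM solution) was preincubated with compound for 10 min at ambient temperature in 50 mM HEPES pH 7.5, 50 mM NaCl, 5 uM MgCl2, 0.05% BSA, 1 mM DTT. OMFP (added at 50 uM) then reacted 10 min; fluorescence read at 485/525 nm.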
uPA surface inh: cell surface uPA generation inhibition; cell surface uPA generation assay, qHTS; Potency, µM (doses to about 38.3 µM), actives largely listed as inhibitors; 330,000 tested, 0.31% active; AID 540303; active = well fitted inhibition curve with a large enough effect; inconclusive = small, poorly fitted or top-dose-only effect; inactive = no such curve, though single readings can be large or run the other way; tested in mouse RAW 264.7 cells; also: nearly all actives have a fitted effect of over 55% in size
CtBP-E1A inh: inhibitors of CtBP/E1A interaction; AlphaScreen GST-E1A/His-CtBP binding, 1536-well; hits give low values; activity change, % (concentration not given with the values); 340,000 tested, 0.49% active; in the data active = activity change below about -65%; inconclusive = mostly about -30% to -63%
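In 5 uL wells, 23 nL compound meets equimolar GST-E1A and His-CtBP (5X stock 125 nM each) for 2 h, 37 °C. Beads (5X, 50 ug/mL) then 1 h, 37 °C, dark.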
Numbers stand for hits; n = inactive; u = inconclusive; x = not tested or not shown; [ ] = remark or other dose. An excerpt weighted towards active compounds, which were near 1.2% of everything screened. Unless noted, calls follow the shape of the dose curve; as a rule, active = well fitted curve in the direction sought with a large enough effect; inconclusive = small, poorly fitted or top-dose-only effect, or another doubt; inactive = no such curve, though single readings can be large; an effect the other way counts as inactive or inconclusive.

SMILES	Six1-Eya2 inh	L3MBTL1 inh	USP2a block	Eya2 phos inh	uPA surface inh	CtBP-E1A inh
Cc1nc(Cl)cc(N/N=C/c2ccc(O)cc2O)n1	-66.7	n	n	n	n	-80.7
CC(C)(C)OC(=O)NCCOC(=O)c1[nH]cnc1C(=O)NCc1ccccc1	n	n	n	n	n	n
O=C(N/N=C/c1ccc[nH]1)c1ccc(COc2cccc3cccnc23)cc1	n	n[2.29 µM]	n	n	n	n
CC1CCCC(C)N1C(=O)CSc1nnc(-c2ccco2)n1C (centres undefined)	n	n	n	n	n	n
COc1ccc(OC)c2sc(NC(=O)CCSc3ccccc3)nc12	n	n	n	n	n	n
Cc1ccc2c(c1)C(=O)C(=O)N2Cc1ccc(C(F)(F)F)cc1	n	n	n	n	3.5µM	n
O=S(CC(O)c1ccccc1)c1ccccc1 (centres undefined)	n	x	x	x	x	n
COc1ccc(/C=N/NC(=O)C(=O)Nc2ccccn2)cc1OC	n	n	n	n	n	n
Clc1ccc(-c2cnnc(-c3ccccn3)n2)cc1	-86	3.2µM	n	n	u	-84
CCOC(=O)c1sc(NC(=O)CC(C)c2ccccc2)nc1C (centres undefined)	n	n	n	n	n	n
CCOc1cc(N2CCOCC2)c(OCC)cc1NC(=O)COc1ccccc1[N+](=O)[O-]	n	n	n	n	n	n
Oc1ccccc1C=NNC(=S)NN=Cc1ccccc1O	-81	x	x	x	n	-95
CC(C)[C@H]1C(=O)Nc2ccccc2N1C(=O)N[C@@H](Cc1ccccc1)C(=O)N[C@@H](Cc1ccccc1)C(=O)O	n	x	n	n	n	n
COc1ccc(C(=O)N/N=C(\C)c2ccc3c(c2)C2C=CCC2C(c2ccccc2)N3)cc1 (centres undefined)	n	n	n	n	n	n
CCN1CCN(c2ccc(NC(=O)c3cc4ccccc4cc3OC)cc2C)CC1	n	n	n	n	11.2µM	n
CCC(=O)NC(c1cccs1)c1cc(Cl)c2cccnc2c1O (centres undefined)	-89	n	n	n	7.1µM	x
Nc1nc(N)nc(-c2ccccn2)n1	-81	u	n	n	n	-73
COc1ccccc1N1CCN(c2cc(=O)n(Cc3ccc(F)cc3)c(=O)[nH]2)CC1	n	n	n	n	2.8µM	n
CC(=O)N/N=C/c1ccccc1OCCOc1cccc(C)c1	n	n	n	n	12.6µM	x
CCc1cccc(C)c1NC(=O)C1CCCN(S(C)(=O)=O)C1 (centres undefined)	n	n	n	n	n	n
COCCn1c(C)cc(/C=C2/SC(=O)N(C(C)C(=O)OC)C2=O)c1C (centres undefined)	n	n	n	n	11µM	n
COC(=O)C1=C(C)N(c2cc(C)cc(C)c2)/C(=C/c2ccco2)C1=O	n	13µM	n	n	n	n
NC(CCc1ccccc1)c1csc(Nc2cnccn2)n1 (centres undefined)	u	x	x	x	x	-67
COc1ccc(/C=N/Nc2nn3cnnc3c3ccccc23)cc1	u	n	n	n	n	-74.1
CSc1ccccc1NC(=O)CN(C)C(=O)c1ccc2c(c1)OCCO2	n	x	n	n	n	n
SMILES	Six1-Eya2 inh	L3MBTL1 inh	USP2a block	Eya2 phos inh	uPA surface inh	CtBP-E1A inh
Cc1ccc(C2CC(=O)NC(SCc3ccccc3)=C2C#N)o1 (centres undefined)	n	18µM	n	n	n	n
O=C(NCCN1C(=O)S/C(=C\c2ccccc2Cl)C1=O)C1=COCCO1	n	n	n	n	7.9µM	n
CN1/C(=C/C(=S)NC(=O)C2(C)CC2(Cl)Cl)C(C)(C)c2ccccc21 (centres undefined)	-66	n[11.4 µM]	n	n	n	-72
CCOC(=O)c1sc(NC(=O)CNCc2cccnc2)c(C(=O)OCC)c1C	n	n	n	n	n	n
COc1ccccc1NS(=O)(=O)c1ccc(C(=O)Nc2ncccc2O)cc1	n	n	n	n	u	n
CCc1cc(C(=O)Nc2nc(-c3ccccn3)cs2)sc1C	u	n	n	n	u	-67.3
CCc1noc(C)c1C(=O)Nc1cccc(S(=O)(=O)N(C)c2ccccc2)c1	n	n	n	n	n	n
